Data: PubChem BioAssay
For some of these results: Entries with a potency or affinity are not part of this list. The source made the active and inactive calls. Unless noted, the rule behind the calls is not given here.

Key:
[1] = antimalarial activity against Dd2 strain (AID 2302;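 active = growth inhibition above 50% at the single 2 µM test dose, taken to imply half-maximal potency below 2 µM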;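 note: 0% = DMSO untreated growth and 100% = chloroquine plus artemisinin killed control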); conditions: P. falciparum Dd2 in RBCs, LDH growth readout, 72 h; at 2 µM; stronger effect = higher value
[2] = HepG2 cytotoxicity, primary screen, cytotoxicity control for P. falciparum antimalarial project, cell-based, ATP luminescence (AID 2303;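 active = inhibition above 50%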;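 note: 0% = DMSO wells and 100% = digitonin-killed cells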); conditions: HepG2 viability, 24-48 h, at 10 µM, stronger effect = higher value
[3] = biological target: L-lactate dehydrogenase (Plasmodium falciparum (isolate CDC / Honduras)) (UniProt Q27743); test: PfLDH activity inhibition – cell lysate, 3D7 strain, counter-screen for P. falciparum growth inhibition project (AID 2304);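 note: 0% = vehicle and 100% = reference inhibitor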; conditions: P. falciparum 3D7 crude extract, LDH APAD/NBT absorbance; at 2 µM; stronger effect = higher value
[4] = inhibition of 3D7 malaria parasite growth – strain 3D7 (AID 2306);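 note: 0% = DMSO wells and 100% = chloroquine plus artemisinin control wells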; conditions: P. falciparum 3D7 erythrocytic growth, LDH absorbance, 72 h; at 2 µM; stronger effect = higher value
[5] = biological target: Calcium-dependent protein kinase 1 (Plasmodium falciparum (isolate 3D7)) (UniProt P62344); test: PfCDPK1 kinase inhibitors, biochemical, TCAMS library (AID 1159585; cut-off not given, nearly all actives have IC50 up to about 0.98 µM;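 note: inhibitors leave more ATP so luminescence rises with inhibition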); conditions: recombinant PfCDPK1, Kinase-Glo ATP depletion luminescence
[6] = biological target: Plasmodium falciparum protein kinase 6 (PK6, PF3D7_1337100) (UniProt Q8IDW1); test: PfPK6 kinase inhibitors, biochemical, TCAMS library (AID 1159586); conditions: recombinant PfPK6, Kinase-Glo ATP depletion luminescence
[7] = biological target: Protein kinase 7 (PK7), Plasmodium falciparum 3D7 (PF3D7_0213400) (UniProt Q7YTF7); test: inhibition of Plasmodium PK7 catalytic activity – biochemical, TCAMS antimalarial set, Kinase-Glo luminescence (AID 1159587); conditions: recombinant PfPK7, Kinase-Glo ATP depletion luminescence
[8] = biological target: Calcium-dependent protein kinase 4 (Plasmodium falciparum (isolate 3D7)) (UniProt Q8IBS5); test: PfCDPK4 kinase inhibitors, biochemical, TCAMS library (AID 1159588; cut-off not given, nearly all actives have IC50 up to about 0.91 µM); conditions: recombinant PfCDPK4, Kinase-Glo ATP depletion luminescence
Sequence of Calcium-dependent protein kinase 4 (Plasmodium falciparum (isolate 3D7)) (Q8IBS5 whole entry, looked up): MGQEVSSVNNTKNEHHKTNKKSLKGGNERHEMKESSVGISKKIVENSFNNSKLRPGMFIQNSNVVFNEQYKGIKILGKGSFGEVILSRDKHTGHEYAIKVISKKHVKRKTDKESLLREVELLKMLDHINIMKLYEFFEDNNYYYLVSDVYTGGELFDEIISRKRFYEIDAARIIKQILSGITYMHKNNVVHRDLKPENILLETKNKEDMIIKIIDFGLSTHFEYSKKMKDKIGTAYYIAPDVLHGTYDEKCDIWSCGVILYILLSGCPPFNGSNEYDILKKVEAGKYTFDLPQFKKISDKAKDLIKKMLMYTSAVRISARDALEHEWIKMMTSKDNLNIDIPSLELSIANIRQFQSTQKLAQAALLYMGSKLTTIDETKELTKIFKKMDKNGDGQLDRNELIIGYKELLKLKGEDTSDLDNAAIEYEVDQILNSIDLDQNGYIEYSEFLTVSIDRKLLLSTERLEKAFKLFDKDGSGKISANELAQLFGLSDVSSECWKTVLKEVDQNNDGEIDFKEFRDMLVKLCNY

Sequence of L-lactate dehydrogenase (Plasmodium falciparum (isolate CDC / Honduras)) (Q27743 whole entry, looked up): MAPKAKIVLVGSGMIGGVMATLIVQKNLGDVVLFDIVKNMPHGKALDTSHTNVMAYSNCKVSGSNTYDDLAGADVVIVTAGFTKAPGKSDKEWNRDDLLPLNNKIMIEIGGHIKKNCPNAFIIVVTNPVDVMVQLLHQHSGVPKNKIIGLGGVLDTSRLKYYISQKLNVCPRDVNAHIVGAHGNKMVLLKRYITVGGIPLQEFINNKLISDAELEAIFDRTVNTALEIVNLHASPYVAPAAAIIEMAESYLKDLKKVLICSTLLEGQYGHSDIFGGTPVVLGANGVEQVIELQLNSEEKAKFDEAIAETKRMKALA
Sequence of Plasmodium falciparum protein kinase 6 (PK6, PF3D7_1337100) (Q8IDW1 1-305): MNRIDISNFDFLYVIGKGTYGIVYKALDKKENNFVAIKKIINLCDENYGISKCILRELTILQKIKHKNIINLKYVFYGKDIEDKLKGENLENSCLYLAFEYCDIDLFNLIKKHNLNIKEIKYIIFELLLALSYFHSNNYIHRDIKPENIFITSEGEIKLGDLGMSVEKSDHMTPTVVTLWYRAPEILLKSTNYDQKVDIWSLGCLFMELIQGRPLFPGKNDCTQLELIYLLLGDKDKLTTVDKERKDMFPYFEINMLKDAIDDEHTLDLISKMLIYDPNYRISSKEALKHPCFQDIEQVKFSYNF
Sequence of Calcium-dependent protein kinase 1 (Plasmodium falciparum (isolate 3D7)) (P62344 whole entry, looked up): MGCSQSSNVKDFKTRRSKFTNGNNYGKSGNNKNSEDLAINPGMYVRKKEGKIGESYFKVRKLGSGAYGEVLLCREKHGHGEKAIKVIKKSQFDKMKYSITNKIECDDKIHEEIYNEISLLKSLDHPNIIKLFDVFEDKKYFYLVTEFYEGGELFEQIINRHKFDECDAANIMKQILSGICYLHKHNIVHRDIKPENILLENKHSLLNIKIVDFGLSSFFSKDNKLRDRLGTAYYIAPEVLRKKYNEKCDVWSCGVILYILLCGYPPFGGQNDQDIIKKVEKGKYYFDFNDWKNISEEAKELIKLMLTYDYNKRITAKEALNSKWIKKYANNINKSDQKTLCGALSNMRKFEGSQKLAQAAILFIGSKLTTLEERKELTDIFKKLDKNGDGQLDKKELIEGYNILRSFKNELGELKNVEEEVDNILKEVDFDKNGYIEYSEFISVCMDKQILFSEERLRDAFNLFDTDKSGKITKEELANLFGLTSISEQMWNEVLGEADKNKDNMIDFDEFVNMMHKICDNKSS
Sequence of Protein kinase 7 (PK7), Plasmodium falciparum 3D7 (PF3D7_0213400) (Q7YTF7 1-343): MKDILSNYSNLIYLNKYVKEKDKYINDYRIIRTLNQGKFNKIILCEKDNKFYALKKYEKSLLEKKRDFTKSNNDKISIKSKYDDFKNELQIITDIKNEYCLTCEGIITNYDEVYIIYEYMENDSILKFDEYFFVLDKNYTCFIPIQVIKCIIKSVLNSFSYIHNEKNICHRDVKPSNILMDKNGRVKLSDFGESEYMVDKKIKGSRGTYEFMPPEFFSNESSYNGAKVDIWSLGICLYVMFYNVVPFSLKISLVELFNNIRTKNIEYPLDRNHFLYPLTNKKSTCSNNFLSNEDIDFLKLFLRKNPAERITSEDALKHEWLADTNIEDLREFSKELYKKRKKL

COc1cc(C(=O)NCCCN2CCN(c3cccc(Cl)c3)CC2)ccc1-c1nc2cc(Cl)c(F)cc2[nH]1
inactive: inhibition [2] 15% | inhibition [3] 0% | outcome [5] | outcome [6] | outcome [7] | outcome [8]
active: growth inhibition [1] 81% | growth inhibition [4] 100%

Cc1cc(N2CCCCC2)nc2ccc(NC(=O)c3cncc(Br)c3)cc12
inactive: inhibition [2] -3% | inhibition [3] 0% | outcome [5] | outcome [6] | outcome [7] | outcome [8]
active: growth inhibition [1] 86% | growth inhibition [4] 101%

c1csc(-c2nc(N3CCCCC3)ncc2-c2ccsc2)n1
inactive: inhibition [2] -5% | inhibition [3] -3% | outcome [5] | outcome [6] | outcome [7] | outcome [8]
active: growth inhibition [1] 72% | growth inhibition [4] 89%

CO/C(=C/C=C/c1cc2cc(Cl)c(Cl)cc2[nH]1)C(=O)NC1CC(C)(C)N(C)C(C)(C)C1
inactive: inhibition [3] -12% | outcome [5] | outcome [6] | outcome [7] | outcome [8]
active: growth inhibition [1] 85% | inhibition [2] 58% | growth inhibition [4] 99%

O=C(Cc1cnc[nH]1)Nc1ccc(-c2ccc(-c3nc4ccccc4[nH]3)s2)cc1
inactive: growth inhibition [1] 34% | inhibition [2] 44% | inhibition [3] 1% | outcome [5] | outcome [6] | outcome [7] | outcome [8]
active: growth inhibition [4] 90%

Cc1ccc(N2CCN(CCCCNC(=O)c3ccc(NC(=O)c4ccc(Cl)cc4)cc3)CC2)c(C)c1
inactive: growth inhibition [1] 20% | inhibition [2] 30% | inhibition [3] 7% | outcome [5] | outcome [6] | outcome [7] | outcome [8]
active: growth inhibition [4] 95%

CC(C)(C)C(=O)N1CCN(c2ccc([N+](=O)[O-])c(NC3CC3)c2)CC1
active: growth inhibition [1] 97% | growth inhibition [4] 95%
inactive: inhibition [2] 8% | inhibition [3] 3% | outcome [5] | outcome [6] | outcome [7] | outcome [8]

O=C(Nc1cc(Cl)ccc1Cl)N[C@H]1CCN(CCCCCNC(=O)[C@@H]2C[C@H]2c2ccc(Cl)c(Cl)c2)C1
inactive: growth inhibition [1] 1% | inhibition [2] 49% | inhibition [3] 0% | outcome [5] | outcome [6] | outcome [7] | outcome [8]
active: growth inhibition [4] 97%

COc1cc2ccccc2c(CON2C(N)=NC(N)=NC2(C)C)c1OC
active: growth inhibition [4] 96%
inactive: growth inhibition [1] 10% | inhibition [2] 2% | inhibition [3] 1% | outcome [5] | outcome [6] | outcome [7] | outcome [8]

CCN1CCC(N(Cc2ccc(-c3ccc(C(F)(F)F)cc3)cc2)C(=O)CCCCn2c(CCc3cccc(F)c3F)nc(=O)c3ccccc32)CC1
inactive: inhibition [3] 4% | outcome [5] | outcome [6] | outcome [7] | outcome [8]
active: growth inhibition [1] 77% | inhibition [2] 54% | growth inhibition [4] 90%

Nc1nccc2ccc(-c3ccncc3)cc12
inactive: inhibition [2] 19% | inhibition [3] 5% | outcome [5] | outcome [6] | outcome [7] | outcome [8]
active: growth inhibition [1] 95% | growth inhibition [4] 96%

CNCCNC(=O)C1Cc2c([nH]c3c(C)cccc23)C(c2ccc(Cl)c(Cl)c2)N1 (stereo not given)
inactive: inhibition [2] 13% | inhibition [3] -5% | outcome [5] | outcome [6] | outcome [7] | outcome [8]
active: growth inhibition [1] 60% | growth inhibition [4] 102%

COc1cccc(NC(=O)COc2ccc(C(=O)Nc3nc4ccccc4[nH]3)cc2)c1
inactive: growth inhibition [1] 29% | inhibition [2] 19% | inhibition [3] 0% | outcome [5] | outcome [6] | outcome [7] | outcome [8]
active: growth inhibition [4] 99%

O=S(=O)(Nc1ccc(CCN2CCC(N3CCCCC3)CC2)cc1)c1cccc2cccnc12
inactive: growth inhibition [1] 45% | inhibition [2] 14% | inhibition [3] -3% | outcome [5] | outcome [6] | outcome [7] | outcome [8]
active: growth inhibition [4] 101%

O=S(=O)(Nc1ccc(CCN2CCC(N3CCCCC3)CC2)cc1)c1cccc(C(F)(F)F)c1
inactive: growth inhibition [1] 15% | inhibition [2] 20% | inhibition [3] -3% | outcome [5] | outcome [6] | outcome [7] | outcome [8]
active: growth inhibition [4] 101%

COc1ccc(NS(=O)(=O)c2ccc(C(=O)Nc3ccc(C(F)(F)F)cc3)cc2)cc1N1CCN(CC2CC2)CC1
active: growth inhibition [4] 92%
inactive: growth inhibition [1] -5% | inhibition [2] 15% | inhibition [3] 1% | outcome [5] | outcome [6] | outcome [7] | outcome [8]

CC(C)CNCc1ccc(-c2cccc(-c3nc4ccccc4[nH]3)c2)cc1
inactive: inhibition [3] -5% | outcome [5] | outcome [6] | outcome [7] | outcome [8]
active: growth inhibition [1] 98% | inhibition [2] 53% | growth inhibition [4] 99%

Cc1cc(NN=Cc2ccccc2[N+](=O)[O-])c2ccccc2n1
active: growth inhibition [1] 100% | growth inhibition [4] 100%
inactive: inhibition [2] 10% | inhibition [3] -2% | outcome [5] | outcome [6] | outcome [7] | outcome [8]

CN(C)CCN(Cc1ccccc1)c1ccc([N+](=O)[O-])cc1C(F)(F)F
active: growth inhibition [1] 89% | growth inhibition [4] 96%
inactive: inhibition [2] 40% | inhibition [3] -8% | outcome [5] | outcome [6] | outcome [7] | outcome [8]

CCCN1CCN(CC(O)CNC(=O)Nc2ccc(Br)cc2)CC1 (stereo not given)
active: growth inhibition [1] 100% | growth inhibition [4] 101%
inactive: inhibition [2] 10% | inhibition [3] 0% | outcome [5] | outcome [6] | outcome [7] | outcome [8]
